An excerpt weighted towards active compounds, which were near 3% of everything screened.
SENP6 block: inhibitors of human SENP6 protease; Q9GZR1; Recombinant SENP6 catalytic domain, aminoluciferin luminescence; inhibition, % at 10 µM; 330,000 compounds, 1.8% hits; AID 2599;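 active means inhibition above about 50% at the single tested dose, limit read from the data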
SENP7 block: inhibitors of human SENP7 protease; inhibition, % at 5 µM; 330,000 compounds, 1.5% hits; recombinant SENP7, Z-RLRGG-aminoluciferin luminescence, 40 min;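 active means inhibition above about 50% at the single test dose, limit read from the data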
Target sequence (Q9BQF6 706-1050 limits assumed): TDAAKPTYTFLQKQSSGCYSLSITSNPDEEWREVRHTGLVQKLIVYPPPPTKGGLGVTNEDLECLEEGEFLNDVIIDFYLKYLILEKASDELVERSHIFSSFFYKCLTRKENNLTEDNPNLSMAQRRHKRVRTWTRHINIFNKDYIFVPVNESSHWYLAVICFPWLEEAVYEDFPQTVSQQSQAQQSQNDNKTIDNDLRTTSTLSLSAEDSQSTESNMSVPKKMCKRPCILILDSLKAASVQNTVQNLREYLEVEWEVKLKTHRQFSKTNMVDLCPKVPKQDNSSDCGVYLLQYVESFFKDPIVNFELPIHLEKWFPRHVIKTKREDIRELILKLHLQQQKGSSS
SENP8 block-1: inhibitors of human SENP8 protease. Q96LD8. AID 2540. 330,000 compounds, 1.2% hits. inhibition, % at 10 µM. purified SENP8, Z-RLRGG-aminoluciferin cleavage, luminescence; in the data active means inhibition above about 50%
Target sequence (Q96LD8 whole entry, looked up): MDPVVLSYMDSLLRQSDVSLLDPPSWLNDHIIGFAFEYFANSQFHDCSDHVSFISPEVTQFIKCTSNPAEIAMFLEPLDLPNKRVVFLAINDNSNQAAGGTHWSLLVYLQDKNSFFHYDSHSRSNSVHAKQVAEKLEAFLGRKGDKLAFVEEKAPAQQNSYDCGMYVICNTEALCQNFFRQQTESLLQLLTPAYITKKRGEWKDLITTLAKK
SENP8 block-2: blocks human SENP8 cleavage of Nedd8 substrate. recombinant SENP8, Nedd8 substrate fluorescence. 360,000 compounds, 0.64% hits. Q96LD8. inhibition, % at 20 µM; in the data active means inhibition mostly above about 40%, no sharp cut-off; inactive means mostly below about 27%
C8 TRAIL sens: caspase-8 TRAIL sensitization | inhibition (viability loss, TRAIL sensitization), % at 10 µM | NB7+C8 cells + TRAIL, ATPlite viability luminescence | 360,000 compounds, 1% hits;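 active means compounds causing at least 50% loss of cell viability in the single-dose screen, relative to plate controls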
PPC-1+TRAIL kill: compounds killing PPC-1 cancer cells with TRAIL present (potentiator screen, no TRAIL-free arm); PPC-1 cells + TRAIL, ATPLite viability luminescence; cell killing (% activity), % at 4 µM or 5 µM; 220,000 compounds, 0.41% hits;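 active means cell killing above 50% in the first pass at 4 µM, then a duplicate retest at 5 µM averaging 50% or more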
SENP8 confirm: human SENP8 inhibition, confirmed | shares compounds with SENP7 block | Recombinant SENP8, Z-RLRGG-aminoluciferin luminescence, 60 min | inhibition, % at 12.5 µM | 6,200 compounds, 40% hits | AID 488912;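 active means mean inhibition across replicates above about 50%, limit read from the data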
SENP6 confirm: confirmation of human SENP6 protease inhibitors | shares compounds with SENP7 block | recombinant SENP6, Z-RLRGG-aminoluciferin luminescence | inhibition, % at 12.5 µM | 6,200 compounds, 58% hits | AID 488915
SENP7 conf: confirmation of human SENP7 protease inhibitors; recombinant SENP7, Z-RLRGG-aminoluciferin luminescence, 40 min; 6,200 compounds, 69% hits; shares compounds with SENP7 block; inhibition, % at 12.5 µM
Casp3 select: inhibits human caspase-3 in SENP selectivity test | shares compounds with SENP7 block | purified caspase-3, Z-DEVD-aminoluciferin luminescence, 60 min | inhibition, % at 12.5 µM | 6,200 compounds, 60% hits | AID 488918;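 active means mean inhibition above about 50%, limit read from the data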
Luc interf: counter-screen for SENP inhibitors: luminescence interference | shares compounds with SENP7 block | Pre-incubated SENP8/Z-RLRGG-aminoluciferin, luciferase luminescence interference | inhibition, % at 12.5 µM | 6,200 compounds, 39% hits | AID 488919;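 active means mean inhibition above about 50% when retested at one dose, limit read from the data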
Numbers stand for hits; 0 = inactive; - = no result shown; ! = not confirmed by another sample.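 How the source made its calls, unless noted: active means mean inhibition above about 50% in the one-dose retest (limit read from the data); inactive means the rest.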

SMILES	SENP6 block	SENP7 block	SENP8 block-1	SENP8 block-2	C8 TRAIL sens	PPC-1+TRAIL kill	SENP8 confirm	SENP6 confirm	SENP7 conf	Casp3 select	Luc interf
O=C(Nc1ccc2c(c1)OCO2)Nc1ccccc1F	94	99	95	0	0	-	96	98	102	97	68
O=[N+]([O-])c1ccc(/C=C/c2ccc3cccc(O)c3n2)cc1	0	53	0	0	0	-	0	0	0	0	0
COc1ccc(-n2nc3cc(N)c(Br)cc3n2)cc1	84	67	74	0	0	-	0	67	89	0	0
O=C(O)c1ccc(-c2ccc(OS(=O)(=O)c3ccccc3F)cc2)cc1	56.5	0	0	0	0	-	0	0	59.8	0	0
Cc1ccc(N(CC(=O)Nc2cccc(C)c2)S(=O)(=O)c2cccc3nonc23)cc1	0	0	0	0	0	0	-	-	-	-	-
Cc1ccc(SC2=C(Sc3ccc(C)cc3)C(=O)c3ccccc3C2=O)cc1	62.1	0	0	0	0	0	0	0	0	0	0
O=C(NNC(=O)c1cccc2ccccc12)c1ccc2c(c1)OCO2	0	0	0	0	0	0	-	-	-	-	-
CCOC(=O)c1ccc2nc(NC(=O)c3ccco3)sc2c1	93.3	89.8	85.4	0	0	0	0	0	77.9	51.4	0
CCOC(=O)c1oc2ccccc2c1NC(=O)CN1CCOCC1	0	0	0	0	0	0	-	-	-	-	-
COC(=O)C1=C(N)c2c(F)cccc2C1(C#N)c1ccc(F)cc1 (stereo not given)	0	0	0	0	0	0	-	-	-	-	-
Clc1ccccc1-c1nnc(-c2ccccc2Cl)o1	83	0	77	0	0	0	79	83	94	69	50
Cc1ccc(NC(=O)CN2C(=O)S/C(=C/c3ccc(-c4cccc(C(=O)O)c4)o3)C2=O)cc1	-	-	-	0	0	0	-	-	-	-	-
O=C(NC(=S)NC1CCS(=O)(=O)C1)c1ccccc1 (stereo not given)	0	0	0	0	0	-	-	-	-	-	-
Cc1ccc(/C=N/NC(=O)c2ccncc2)s1	0	0	0	0	0	0	-	-	-	-	-
Clc1ccc(Cl)c(-c2nc(-c3ccncc3)no2)c1	0	0	0	0	0	-	-	-	-	-	-
COc1ccc(OC)c(/C=C/c2ccc3cccc(O)c3n2)c1	0	0	0	0	0	-	-	-	-	-	-
CC1CN(C/C(=N\O)C23CC4CC(CC(C4)C2)C3)CC(C)O1 (stereo not given)	-	-	-	0	0	-	-	-	-	-	-
Cc1cc(OCC(=O)NNC(=O)c2cccnc2)cc(C)c1Cl	0	0	0	0	0	-	-	-	-	-	-
O=C(Nc1cccc(S(=O)(=O)N2CCCCCC2)c1)C1CC(=O)N(c2ccc3c(c2)OCCO3)C1 (stereo not given)	0	0	0	0	0	-	-	-	-	-	-
O=C(NCC(=O)N1CCN(S(=O)(=O)c2ccccc2)CC1)c1ccc(Br)o1	0	0	0	0	0	-	-	-	-	-	-
Clc1nc(-c2ccccn2)nc2scc(-c3ccccc3)c12	87	0	68	0	0	72	0	52	0	0	0
Cc1ccc(S/C=C\C(=O)c2ccccc2)cc1	87	92	82	0	55	0	0	90	79	64	55
COc1ccc(C2Nc3ccccc3C(=O)N2Cc2ccco2)cc1CN1C(=O)c2ccccc2C1=O (stereo not given)	0	66.0!	0	0	0	0	0	0	0	0	0
O=C(c1ccccc1)c1cnc(-c2ccc(Cl)cc2)s1	80	97	0	0	0	0	0	0	0	0	0
N/C(=N\OC(=O)c1cccc(F)c1)c1ccccc1	91	95	77	0	74	0	83	85	97	92	78
SMILES	SENP6 block	SENP7 block	SENP8 block-1	SENP8 block-2	C8 TRAIL sens	PPC-1+TRAIL kill	SENP8 confirm	SENP6 confirm	SENP7 conf	Casp3 select	Luc interf
COc1cc(/C=C(/C#N)c2nc3ccccc3[nH]2)ccc1OC(=O)c1ccco1	84	70	78	0	0	0	52	70	99	84	0
Cc1cn2nc(N)c3ccccc3c2n1	0	0	0	0	0	0	-	-	-	-	-
COc1ccc(/C=C/c2noc(-c3ccccc3O)n2)cc1	89	88	88	0	0	0	57	0	62	53	0
Cc1oc2c(c1C(=O)N1CCC(C)CC1)C(=O)c1ccccc1C2=O	54.9	0	0	-	-	0	0	51.8	0	0	0
COc1ccc(-c2nc3ccccc3n2Cc2ccccc2)cc1	0	0	0	0	0	0	-	-	-	-	-
COc1cc2oc(-c3ccc(O)cc3)cc(=O)c2c(O)c1OC	0	0	0	0	0	0	-	-	-	-	-
COc1ccc(/C=C/C(=O)c2ccccc2)c(OC)c1	0	0	0	0	0	0	-	-	-	-	-
CC(=O)NC1=C(N(C)C2CCS(=O)(=O)C2)C(=O)c2ccccc2C1=O (stereo not given)	66.9	0	0	66.1	0	0	0	74.1	0	0	0
CN(Cc1nccn1C)C(=O)C1CCC(=O)N(CCc2ccc(Cl)cc2)C1 (stereo not given)	0	0	0	0	0	-	-	-	-	-	-
COc1cccc(N=Nc2c(C)[nH]n(-c3ccccc3)c2=O)c1	0	0	0	0	0	-	-	-	-	-	-
Cc1nn2cc(-c3ccc(-c4ccccc4)cc3)nc2s1	0	58	0	0	0	0	0	0	0	0	0
Cn1c(NC(=O)c2ccc(F)cc2)nc2ccccc21	80	78	65	0	64	-	0	75	95	86	0
C(=N\N=C\c1ccccc1)/c1ccccc1	83	69	65	0	0	0	0	67	94	62	0
CN(CCCNC(=O)CSc1cc(=O)n(C)c2cc(Cl)ccc12)Cc1ccccc1	0	75	0	0	0	0	0	0	0	0	0
O=Cc1cccn1Cc1ccccc1[N+](=O)[O-]	0	0	0	0	0	0	-	-	-	-	-
COc1ccc(NC2CCCN(C(=O)c3cc4ncccn4n3)C2)cc1 (stereo not given)	0	0	0	0	0	-	-	-	-	-	-
Cc1nc(C(C)NC(=O)CCc2nnc(CCCc3ccccc3)o2)c(C)s1 (stereo not given)	0	0	0	0	0	-	-	-	-	-	-
COc1ccccc1C(C)NC(=O)Cc1ccc(S(=O)(=O)N2CCOCC2)s1 (stereo not given)	0	0	0	0	0	-	-	-	-	-	-
O=C(N/N=C/c1ccc(F)cc1)c1ccc(Br)cc1	0	0	0	0	0	0	-	-	-	-	-
COc1ccc(OC(=O)c2cc3ccccc3o2)cc1	61	71	0	0	0	0	0	0	89	0	0
CC(/C=C1\SC(=S)N(NC(=O)c2ccccc2C)C1=O)=C\c1ccccc1	0	0	0	0	0	0	-	-	-	-	-

Source: PubChem (Sanford-Burnham Center for Chemical Genomics)
